Laboratory results as given in PubChem BioAssay (NCATS).
Values without a mark were called inactive. For some of these results: Measured potencies and affinities stand elsewhere. Calls of active or inactive are those of the source. No rule for the calls is given here.

Assays:
[1] = Ebola virus entry assay, green fluorescence channel
[2] = Ebola virus entry assay, blue channel fluorescence
[3] = Ebola virus entry assay, ratio channel
[4] = Ebola virus entry assay, green channel fluorescence
[5] = Ebola virus entry assay, reporter ratio channel; Channel type: primary
[6] = Ebola virus entry assay, blue channel (ratio component)
For efficacy in this document: 0% is about no effect.

Row | SMILES | efficacy [1] [%] | AC50 [2] | AC50 [3] | outcome [4] | AC50 [5] | outcome [3] | outcome [5] | outcome [2] | outcome [6]
1 | CCOC(=O)C1=C[C@]2(CC)CCCN3CCc4c(n1c1ccccc41)[C@@H]32 | -42.6 | 12.6 µM (active) | 17.8 µM (active) | inactive | 17.8 µM (active) |  |  |  | 
2 | CN(C)CCN(Cc1ccccc1)c1ccccn1 | 35.7 | 22.4 µM (active) | 20 µM (active) | inactive | 20 µM (active) |  |  |  | 
3 | CC(Cc1cccc(C(F)(F)F)c1)NCCOC(=O)c1ccccc1 (centres undefined) | 23 | 31.6 µM (active) | 28.2 µM (active) | inactive | 28.2 µM (active) |  |  |  | 
4 | COc1cc([C@H]2Oc3cc([C@H]4Oc5cc(O)cc(O)c5C(=O)[C@@H]4O)ccc3O[C@@H]2CO)ccc1O | 13.5 | 39.8 µM (active) |  | inactive | 44.7 µM (active) | inactive |  |  | 
5 | OC(CCN1CCCCC1)(c1ccccc1)C1CC2C=CC1C2 (centres undefined) | -14.6 | 12.6 µM (active) |  | inactive |  | inactive | inactive |  | 
6 | CC(C)=CCOc1ccc(/C=C/C(=O)c2ccc(OCC=C(C)C)cc2OCC(=O)O)cc1 | -15.5 |  |  | inactive |  | inactive | inactive | inactive | 
7 | CC1(c2ccccc2)OC(C(=O)O)=CC1=O (centres undefined) | -18.5 |  |  | inactive |  | inactive | inactive | inactive | 
8 | CCCCCCCCCCCCCCCCC(C(=O)O)C(O)(CC(=O)O)C(=O)O (centres undefined) | -32 |  |  | inactive |  | inactive | inactive | inactive | 
9 | C#CC1(O)CC[C@H]2[C@@H]3CCC4=CCCC[C@@H]4[C@H]3CC[C@@]21C (some centres undefined) | 7.54 | 22.4 µM (active) | 22.4 µM (active) | inactive | 22.4 µM (active) |  |  |  | 
10 | C#C[C@]1(OC(C)=O)CC[C@H]2[C@@H]3CCC4=C/C(=N/O)CC[C@@H]4[C@H]3CC[C@@]21CC | -27.8 | 39.8 µM (active) |  | inactive | 39.8 µM (active) | inactive |  |  | 
11 | CC[C@H](c1ccc(O)cc1)[C@@H](CC)c1ccc(O)cc1 | -12.4 | 20 µM (active) | 25.1 µM (active) | inactive | 25.1 µM (active) |  |  |  | 
12 | O=C(Nc1ccc(Cl)cc1)Nc1ccc(Cl)c(Cl)c1 | -28.2 | 15.8 µM (active) | 12.6 µM (active) | inactive | 12.6 µM (active) |  |  |  | 
13 | Cc1cccc(Nc2cc(Cl)nc(SCC(=O)O)n2)c1C | 19.8 |  |  | inactive |  | inactive | inactive | inactive | 
14 | Cc1cc2nc3ccc(=[N+](C)C)cc-3sc2cc1N | -32.6 | 39.8 µM (active) |  | inactive |  | inactive | inactive |  | 
15 | CCOC(=O)c1ccc(OC(=O)CCCCCN=C(N)N)cc1 | -11.5 |  |  | inactive |  | inactive | inactive | inactive | 
16 | COc1ccc2cc3[n+](cc2c1OC)CCc1cc2c(cc1-3)OCO2 | 30.3 |  |  | inactive |  | inactive | inactive | inactive | 
17 | C=CC[N+]1([C@H]2C[C@H]3[C@@H]4CC[C@H]5C[C@H](OC(C)=O)[C@@H](N6CCCCC6)C[C@]5(C)[C@H]4CC[C@]3(C)[C@H]2OC(=O)CC)CCCCC1 | 47.7 | 14.1 µM (active) |  | inactive | 28.2 µM (active) | inactive |  |  | 
18 | O=c1[nH]sc2cc(Cl)ccc12 | -42.1 | 39.8 µM (active) |  | inactive | 39.8 µM (active) | inactive |  |  | 
19 | O=C(Nc1ncc([N+](=O)[O-])s1)c1cccs1 | -37.9 |  |  | inactive |  | inactive | inactive | inactive | 
20 | CCOC(=O)c1c(N)sc2c1CCN(Cc1ccccc1)C2 | 21.5 |  |  | inactive |  | inactive | inactive | inactive | 
21 | COc1ccc(CN2CCN(C(c3ccc(F)cc3)c3ccc(F)cc3)CC2)c(OC)c1OC | 25.5 | 7.08 µM (active) | 10 µM (active) | inactive | 10 µM (active) |  |  |  | 
22 | COc1ccc2nc(NC(=O)Nc3ccccc3)sc2c1 | -33.8 | 22.4 µM (active) | 15.8 µM (active) | inactive | 15.8 µM (active) |  |  |  | 
23 | O=S1(=O)c2cccc3cccc(c23)N1CCCN1CCN(c2ccc(F)cc2)CC1 | -13.1 | 25.1 µM (active) | 25.1 µM (active) | inactive | 25.1 µM (active) |  |  |  | 
24 | O=C(OCc1ccccc1)c1ccc(O)cc1 | -29.7 | 22.4 µM (active) |  | inactive |  | inactive | inactive |  | 
25 | Clc1ccccc1C(c1ccccc1)(c1ccccc1)n1ccnc1 | 24.5 | 39.8 µM (active) |  | inactive | 39.8 µM (active) | inactive |  |  | 
26 | CCOC(=O)[C@H](CCc1ccccc1)N[C@H]1CS[C@H](c2cccs2)CN(CC(=O)O)C1=O | 24 |  |  | inactive |  | inactive | inactive | inactive | 

Row | SMILES | efficacy [1] [%] | AC50 [2] | AC50 [3] | outcome [4] | AC50 [5] | outcome [3] | outcome [5] | outcome [2] | outcome [6]
27 | Cc1cccc(OCC(O)CNC(C)(C)C)c1C (centres undefined) | -12.5 | 39.8 µM (active) |  | inactive | 39.8 µM (active) | inactive |  |  | 
28 | CCCC(=O)O[C@]1(C(=O)CCl)[C@@H](C)C[C@H]2[C@@H]3CCC4=CC(=O)C=C[C@]4(C)[C@@]3(F)C(=O)C[C@@]21C | 17 | 35.5 µM (active) | 20 µM (active) | inactive | 20 µM (active) |  |  |  | 
29 | Cc1cc(N)c2cc(NC(=O)Nc3ccc4nc(C)cc(N)c4c3)ccc2n1 | 18 | 22.4 µM (active) | 20 µM (active) | inactive | 20 µM (active) |  |  |  | 
30 | CCC1(c2cnc[nH]2)Cc2ccccc2C1 | -11.3 | 25.1 µM (active) |  | inactive | 31.6 µM (active) | inactive |  |  | 
31 | Cc1cc2c(OCC(CNC(C)(C)C)OC(=O)c3ccccc3)cccc2[nH]1 (centres undefined) | 15.1 | 25.1 µM (active) | 28.2 µM (active) | inactive | 28.2 µM (active) |  |  |  | 
32 | c1ccc(CCNc2nc(-c3ccccc3)cs2)cc1 | 29.5 | 39.8 µM (active) |  | inactive | 39.8 µM (active) | inactive |  |  | 
33 | Cc1cccc(N(C)C(=S)Oc2ccc3ccccc3c2)c1 | 22.5 | 25.1 µM (active) | 25.1 µM (active) | inactive | 25.1 µM (active) |  |  |  | 
34 | C=CCOc1ccccc1OCC(O)CNC(C)C (centres undefined) | -13.2 | 14.1 µM (active) | 14.1 µM (active) | inactive | 14.1 µM (active) |  |  |  | 
35 | Cc1ccc(C(=O)Nc2ccc(S(=O)(=O)O)c3cc(S(=O)(=O)O)cc(S(=O)(=O)O)c23)cc1NC(=O)c1cccc(NC(=O)Nc2cccc(C(=O)Nc3cc(C(=O)Nc4ccc(S(=O)(=O)O)c5cc(S(=O)(=O)O)cc(S(=O)(=O)O)c45)ccc3C)c2)c1 | 21.5 | 39.8 µM (active) | 20 µM (active) | inactive | 20 µM (active) |  |  |  | 
36 | C[C@]12C=CC(=O)C=C1CC[C@H]1[C@@H]3C[C@@H](O)[C@](O)(C(=O)CO)[C@@]3(C)C[C@H](O)[C@@]12F | 17 |  |  | inactive |  | inactive | inactive | inactive | inactive
37 | Cc1ccc(O)cc1 | -17.7 |  |  | inactive |  | inactive | inactive | inactive | inactive
38 | Oc1c(Cl)cc(Cl)c(Cl)c1Cc1c(O)c(Cl)cc(Cl)c1Cl | 19.2 | 28.2 µM (active) | 15.8 µM (active) | inactive | 15.8 µM (active) |  |  |  | 
39 | Clc1ccc(Nc2nnc(Cc3ccncc3)c3ccccc23)cc1 | -25.3 | 15.8 µM (active) |  | inactive | 31.6 µM (active) | inactive |  |  | 
40 | CCN(CC)CCNC(C(=O)OCCC(C)C)c1ccccc1 (centres undefined) | 47.8 | 31.6 µM (active) | 22.4 µM (active) | inactive | 22.4 µM (active) |  |  |  | 
41 | Cc1cc(CC(=O)O)n(C)c1C(=O)c1ccc(Cl)cc1 | 24 |  |  | inactive |  | inactive | inactive | inactive | 
42 | C[N+]1(CC2COC(c3ccccc3)(c3ccccc3)O2)CCCCC1 (centres undefined) | 25 |  |  | inactive |  | inactive | inactive | inactive | 
43 | CNC(=O)c1cnn(-c2nc(N)c3ncn([C@@H]4O[C@H](CO)[C@@H](O)[C@H]4O)c3n2)c1 | 20.7 |  |  | inactive |  | inactive | inactive | inactive | inactive
44 | CCCCc1cc2ccccc2c(OCCN(C)C)n1 | -77.9 | 8.91 µM (active) | 7.08 µM (active) | inactive | 7.08 µM (active) |  |  |  | 
45 | CCCCN=C(N)N=C(N)N | 24.1 |  |  | inactive |  | inactive | inactive | inactive | 
46 | Cc1ccc(Cl)c(OCC(O)CNC(C)(C)C)c1 (centres undefined) | -22.3 | 15.8 µM (active) | 28.2 µM (active) | inactive | 28.2 µM (active) |  |  |  | 
47 | C[C@H](N)C(=O)N[C@@H](C)C(=O)NC1[C@H]2CN(c3nc4c(cc3F)c(=O)c(C(=O)O)cn4-c3ccc(F)cc3F)C[C@@H]12 (some centres undefined) | 11 |  |  | inactive |  | inactive | inactive | inactive | 
48 | Cc1cc(=O)oc2cc(O)ccc12 | -26.6 |  |  | inactive |  | inactive | inactive | inactive | 
49 | CCCOc1ccc2nc(NC(=O)OC)[nH]c2c1 | -28.5 | 0.501 µM (active) | 0.562 µM (active) | inactive | 0.562 µM (active) |  |  |  | 
50 | Cc1c(F)cc2c(=O)c(C(=O)O)cn3c2c1CCC3C (centres undefined) | 17.9 |  |  | inactive |  | inactive | inactive | inactive | inactive
51 | CC(C)(C)C(=O)C(Oc1ccc(Cl)cc1)n1ccnc1 (centres undefined) | 12.3 | 39.8 µM (active) |  | inactive | 39.8 µM (active) | inactive |  |  | 
